# According to PubChem BioAssay (Tox21):
# Where “and” joins values, the source holds several entries; their conditions need not be identical. Identical values can stand only once. Some compounds were tested as several samples or in several runs, with calls that do not always agree. Calls of active or inactive are those of the source. Entries that show only a call come without a potency. Unless noted, calls follow the shape of the dose curve; as a rule, active = well fitted curve in the direction sought with a large enough effect in the repeat runs; inconclusive = weak or mixed curves; inactive = no such curve, though single readings can be large; an effect the other way counts as inactive or inconclusive.
# Molecular target: Estrogen receptor (Homo sapiens) (UniProt P03372)
# Sequence (P03372 whole entry, looked up): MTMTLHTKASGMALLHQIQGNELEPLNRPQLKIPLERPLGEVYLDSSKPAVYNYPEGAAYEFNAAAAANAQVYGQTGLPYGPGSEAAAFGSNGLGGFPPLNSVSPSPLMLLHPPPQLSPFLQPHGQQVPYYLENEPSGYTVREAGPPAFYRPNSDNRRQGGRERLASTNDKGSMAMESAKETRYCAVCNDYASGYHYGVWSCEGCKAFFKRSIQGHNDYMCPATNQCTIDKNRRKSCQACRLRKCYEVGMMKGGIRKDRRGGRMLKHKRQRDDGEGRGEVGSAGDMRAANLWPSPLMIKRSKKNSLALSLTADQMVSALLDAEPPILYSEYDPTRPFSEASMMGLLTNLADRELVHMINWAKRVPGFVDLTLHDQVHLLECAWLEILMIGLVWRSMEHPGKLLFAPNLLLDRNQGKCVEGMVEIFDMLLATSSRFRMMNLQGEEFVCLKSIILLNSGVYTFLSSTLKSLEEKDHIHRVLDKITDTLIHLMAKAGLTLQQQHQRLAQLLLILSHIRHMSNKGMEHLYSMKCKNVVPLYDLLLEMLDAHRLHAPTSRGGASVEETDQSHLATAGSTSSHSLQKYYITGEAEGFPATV
# Experiment: qHTS assay to identify small molecule agonists of the estrogen receptor alpha (ER-alpha) signaling pathway (AID 743075; calls by dose curve;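 also: HEK293 GripTite cells with ER-alpha and UAS-driven beta-lactamase reporter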; also: potency is read from the fitted curve at half-maximal effect)
# Conditions: HEK293 ER-alpha-UAS-bla, beta-lactamase FRET ratio, 18 h; activation: at 70.1 µM (top of the series)
row,Structure (SMILES),Potency
1,CCOC(=O)c1nc(C(Cl)(Cl)Cl)n(-c2ccc(Cl)cc2Cl)n1,inactive
2,OCc1c[nH]c2ccccc12,4.36 µM [fluorescent] (active)
3,CCCCCCCCCCCCCCCC(=O)OC[C@H](O)[C@H]1OC(=O)C(O)=C1O,inactive
4,Oc1ccc(N=Nc2ccccc2)cc1,49.6 µM [inconclusive] (active)
5,CSc1ccc(/C=C2/C(C)=C(CC(=O)O)c3cc(F)ccc32)cc1,inactive
6,c1cc(C(c2ccc(OCC3CO3)cc2)c2ccc(OCC3CO3)cc2)ccc1OCC1CO1 (stereo not given),inactive
7,CC(C)(C)NC(=O)[C@@H]1C[C@@H]2CCCC[C@@H]2CN1C[C@@H](O)[C@H](Cc1ccccc1)NC(=O)[C@H](CC(N)=O)NC(=O)c1ccc2ccccc2n1,inactive
8,N=C1N=C(N)c2ccccc21,inactive
9,Cc1nc(-c2ccc3c(c2)CCN(CCC2CCC(NC(=O)/C=C/c4ccc(F)cc4)CC2)CC3)no1 (stereo not given),9.79 µM [inconclusive] (active)
10,CN(C)c1ccc(C2(c3ccc(N(C)C)cc3)OC(=O)c3cc(N(C)C)ccc32)cc1,21.8 µM [inconclusive] (active)
11,CC1(C)CCC(C)(C)c2cc(C(=O)Nc3ccc(C(=O)O)cc3)ccc21,inactive
12,CC(C)=CCOc1ccc(/C=C/C(=O)c2ccc(OCC=C(C)C)cc2OCC(=O)O)cc1,inactive
13,CSc1ccc2c(c1)C(N1CCN(C)CC1)Cc1ccccc1S2 (stereo not given),inactive
14,CCCCC(CC)COP(=O)(O)OCC(CC)CCCC (stereo not given),inactive
15,O=C(Nc1cccc(C(F)(F)F)c1)c1cc(Br)cc(Br)c1O,inactive
16,CCCCCOC(=O)CCCC,inactive
17,CCc1cc(Cc2cc(CC)c(N)c(CC)c2)cc(CC)c1N,inactive
18,CCCCCCCCn1sc(Cl)c(Cl)c1=O,inactive
19,CCCCCCCCS(=O)C(C)Cc1ccc2c(c1)OCO2 (stereo not given),inactive
20,NNc1nc(-c2ccc([N+](=O)[O-])cc2)cs1,inactive
21,O=c1[nH]sc2ccccc12,inactive
22,CNCc1cc(F)ccc1Oc1ccc(Cl)c(Cl)c1,inactive
23,C/C=C1/C(=O)C[C@H]2[C@@H]3CCC4=CC(=O)CC[C@]4(C)[C@H]3CC[C@]12C,inactive

# Molecular target: Estrogen receptor (Homo sapiens) (UniProt P03372)
# Experiment: qHTS assay to identify small molecule agonists of the estrogen receptor alpha (ER-alpha) signaling pathway using the BG1 cell line (AID 743079); also: nearly all actives have a fitted effect of over 20% in size
# Conditions: BG1Luc4E2 cells, ERE-luciferase agonist, 22 h; at 70.3 µM (top of the series)
row,Structure (SMILES),activation
1,CCCCCCCCCCCCCCCC(=O)OC[C@H](O)[C@H]1OC(=O)C(O)=C1O,0.436% (inactive) and 6.85% (inactive)
2,CSc1ccc(/C=C2/C(C)=C(CC(=O)O)c3cc(F)ccc32)cc1,-0.897% (inactive)
3,N=C1N=C(N)c2ccccc21,3.41% (inactive)
4,CN(C)c1ccc(C2(c3ccc(N(C)C)cc3)OC(=O)c3cc(N(C)C)ccc32)cc1,-6.04% (inactive)
5,CC(C)=CCOc1ccc(/C=C/C(=O)c2ccc(OCC=C(C)C)cc2OCC(=O)O)cc1,-17.4% (inactive)
6,CSc1ccc2c(c1)C(N1CCN(C)CC1)Cc1ccccc1S2 (stereo not given),-16.2% (inactive)
7,CCCCCOC(=O)CCCC,-1.52% (inactive)
8,O=c1[nH]sc2ccccc12,-22% (inactive)

# System: not listed separately
# Experiment: qHTS assay to identify small molecule antagonists of the estrogen receptor alpha (ER-alpha) signaling pathway using the BG1 cell line (AID 743080; calls by dose curve;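 also: BG1 cells stimulated with 17beta-estradiol alongside compound; nearly all actives have a fitted effect of over 25% in size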; also: potency is read from the fitted curve at half-maximal effect)
# Conditions: BG1Luc4E2 ERE-luciferase antagonist mode, luminescence; series mostly up to 70.3 µM
# Outline: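 Readout is ONE-Glo luminescence, taken 30 min at room temperature after reagent addition, preceded by a CellTiter-Fluor viability read; BG1-Luc-4E2 cells had received compound and 17beta-estradiol for 21.5 h at 37 C.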
row,Structure (SMILES),Potency
1,CCOC(=O)c1nc(C(Cl)(Cl)Cl)n(-c2ccc(Cl)cc2Cl)n1,inactive
2,CCCCCCCCCCCCCCCC(=O)OC[C@H](O)[C@H]1OC(=O)C(O)=C1O,inactive
3,CSc1ccc(/C=C2/C(C)=C(CC(=O)O)c3cc(F)ccc32)cc1,inactive
4,c1cc(C(c2ccc(OCC3CO3)cc2)c2ccc(OCC3CO3)cc2)ccc1OCC1CO1 (stereo not given),inactive
5,Oc1c(Cl)cc(Cl)c2cccnc12,21.1 µM (active)
6,Cc1nc(-c2ccc3c(c2)CCN(CCC2CCC(NC(=O)/C=C/c4ccc(F)cc4)CC2)CC3)no1 (stereo not given),inactive
7,CN(C)c1ccc(C2(c3ccc(N(C)C)cc3)OC(=O)c3cc(N(C)C)ccc32)cc1,inactive
8,CC1(C)CCC(C)(C)c2cc(C(=O)Nc3ccc(C(=O)O)cc3)ccc21,0.0043 µM (active)
9,CC(C)=CCOc1ccc(/C=C/C(=O)c2ccc(OCC=C(C)C)cc2OCC(=O)O)cc1,inactive
10,CSc1ccc2c(c1)C(N1CCN(C)CC1)Cc1ccccc1S2 (stereo not given),inactive
11,CCCCC(CC)COP(=O)(O)OCC(CC)CCCC (stereo not given),inactive
12,CCCCCOC(=O)CCCC,inactive
13,CCc1cc(Cc2cc(CC)c(N)c(CC)c2)cc(CC)c1N,61.1 µM (active)
14,O=c1[nH]sc2ccccc12,inactive

# System: not listed separately
# Experiment: qHTS assay to identify small molecule antagonists of the estrogen receptor alpha (ER-alpha) signaling pathway using the BG1 cell line - cell viability counter screen (AID 743081);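 also: compound given together with 17beta-estradiol as the ER stimulus; nearly all actives have a fitted effect of over 45% in size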; also: potency is read from the fitted curve at half-maximal effect
# Conditions: BG1Luc4E2 viability, CellTiter-Fluor, 22 h; series mostly up to 70.3 µM
row,Structure (SMILES),Potency
1,CCCCCCCCCCCC(=O)NCCCN(C)C,61.1 µM (active)
2,CCCCCCCCCOC(=O)c1ccc(O)cc1,inactive
3,CCCCCCCCCCCCCCCC(=O)OC[C@H](O)[C@H]1OC(=O)C(O)=C1O,inactive
4,CSc1ccc(/C=C2/C(C)=C(CC(=O)O)c3cc(F)ccc32)cc1,inactive
5,c1cc(C(c2ccc(OCC3CO3)cc2)c2ccc(OCC3CO3)cc2)ccc1OCC1CO1 (stereo not given),inactive
6,CC(C)OC(=O)c1cc2c(OCC(O)CNC(C)(C)C)cccc2[nH]1 (stereo not given),inactive
7,CC[C@H]1O[C@]2(CC[C@@H]1C)C[C@@H]1C[C@@H](C/C=C(\C)C[C@@H](C)/C=C/C=C3\CO[C@@H]4[C@H](O)C(C)=C[C@@H](C(=O)O1)[C@]34O)O2,60.6 µM (active)
8,CCCCN(CCCC)c1ccc(C(=O)c2ccccc2C(=O)O)c(O)c1,inactive
9,CN(C/C=C/C#CC(C)(C)C)Cc1cccc2ccccc12,inactive
10,CC(C)(C)NC(=O)[C@@H]1C[C@@H]2CCCC[C@@H]2CN1C[C@@H](O)[C@H](Cc1ccccc1)NC(=O)[C@H](CC(N)=O)NC(=O)c1ccc2ccccc2n1,23.7 µM (active) and 49.2 µM (active)
11,Oc1c(Cl)cc(Cl)c2cccnc12,inactive
12,O=C(Nc1ccc(Oc2ccc(Cl)cc2)c(Cl)c1)c1cc(I)cc(I)c1O,inactive
13,N=C1N=C(N)c2ccccc21,inactive
14,Cc1nc(-c2ccc3c(c2)CCN(CCC2CCC(NC(=O)/C=C/c4ccc(F)cc4)CC2)CC3)no1 (stereo not given),inactive
15,CN(C)c1ccc(C2(c3ccc(N(C)C)cc3)OC(=O)c3cc(N(C)C)ccc32)cc1,inactive
16,CCCCCCCCCCCC[N+](C)(C)CCCCCCCCCCCC,68.6 µM (active)
17,CC1(C)CCC(C)(C)c2cc(C(=O)Nc3ccc(C(=O)O)cc3)ccc21,inactive
18,CC(C)=CCOc1ccc(/C=C/C(=O)c2ccc(OCC=C(C)C)cc2OCC(=O)O)cc1,inactive
19,CSc1ccc2c(c1)C(N1CCN(C)CC1)Cc1ccccc1S2 (stereo not given),inactive
20,Oc1ccc2cc(SSc3ccc4cc(O)ccc4c3)ccc2c1,inactive
21,CCCCC(CC)COP(=O)(O)OCC(CC)CCCC (stereo not given),inactive
22,Cc1ccc(O)c(C(C)(C)C)c1,61 µM (active) and inactive
23,CCCCCOC(=O)CCCC,inactive
24,Clc1ccc2n[nH]nc2c1,inactive
25,CCc1cc(Cc2cc(CC)c(N)c(CC)c2)cc(CC)c1N,inactive
26,CCCCCCCCS(=O)C(C)Cc1ccc2c(c1)OCO2 (stereo not given),inactive
27,NNc1nc(-c2ccc([N+](=O)[O-])cc2)cs1,54.5 µM (active)
28,O=c1[nH]sc2ccccc12,inactive
29,CNCc1cc(F)ccc1Oc1ccc(Cl)c(Cl)c1,inactive
30,C/C=C1/C(=O)C[C@H]2[C@@H]3CCC4=CC(=O)CC[C@]4(C)[C@H]3CC[C@]12C,inactive
